Shown is part of a subset that was picked to be rich in hits.
Tgondii IFNg: T. gondii growth inhibition under IFN-gamma; activity change, negative = inhibition, % (test concentration not listed); hit rate 3.8% among 69,000; Toxoplasma gondii growth in IFN-gamma-treated host cells; active compounds read low; in the data active means activity change below about -70%, passing the limit was not always enough;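 further: host cells are HeLa cells infected with Toxoplasma gondii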
* hit, by the source's call; i = inactive; ! = repeats disagree.

SMILES	Tgondii IFNg
COc1cccc(-n2c(=O)c(C(=O)NCc3cccs3)c(O)c3cccnc32)c1	135
Cn1cc(-c2cc3n(n2)CCC(=O)N3CCCC(=O)N2CCN(c3ccccn3)CC2)c2ccccc21	101
CCN1CCC2(CC1)OC(=O)C(C)=C2C(=O)Nc1cccc(C)c1C	52
Cc1nnsc1CN(C)Cc1cccc(C(=O)Nc2c(C)noc2C)c1	-2
CC(C)N(C)[C@@H]1c2ccccc2[C@H]2CN(C(=O)c3ccsc3)C[C@H]21	10
S=c1[nH]cc(-c2ccc(Br)cc2)[nH]1	-97*
Cc1oc(C2CCN(S(=O)(=O)c3cc(F)ccc3F)CC2)nc1C(=O)N1CCCC1	-13
O=c1cc(-c2ccc(O)cc2)oc2ccc(O)cc12	-87*
O=C(NCc1ccc2c(c1)OCO2)c1ccccc1C1CCNC1 (stereo not given)	-2
Cc1ccc(N2CCC(CO)(Cc3cccc(F)c3)CC2)nn1	0
CCCCNc1nc(C(=O)OCC)nc2ccccc12	1
Cc1ccccc1NC(=O)CC(=O)N[C@H](C)c1ccccc1	-1
Cc1nc(C(=O)N2CCOC(C(=O)O)C2)co1 (stereo not given)	-7
CCCNC(=O)c1cc(-c2cnc(-c3cccnc3)nc2)cn1C	-91*
CC(=O)Nc1ccc(S(=O)(=O)N2CCC3(CC2)Nc2ccccc2-n2cccc23)cc1	38
COc1ccc2c(c1)c(CN(C)Cc1n[nH]c3c1CCCC3)cn2C(C)C	17
CS(=O)(=O)N1CCO[C@H]2CCN(C(=O)c3cccs3)C[C@H]21	2
COC(=O)[C@@H]1C[C@H](C(=O)NCCn2ccc(C)n2)[C@H](c2ccccc2F)N1C	10
c1ccc(N2CCC3(CC2)CN(c2ncccn2)CCO3)nc1	-11
CCC(=O)Oc1ccc(C(=O)Nc2ccc([N+](=O)[O-])cc2)cc1	110
FC(F)(F)c1ccnc(Oc2ccc(CN3CCCC3)cc2Cl)c1	-2
Cc1cccc2c(CCNS(=O)(=O)NCc3ccccc3)c[nH]c12	4
CCn1ncnc1CN1CCC(c2nn(C)c(=O)n2-c2ccccc2)CC1	-74*
COC(=O)c1cc2n(n1)CCCN(C1CCN(C(=O)c3ccccc3)CC1)C2	0
CCCNC(=O)N(C)C[C@@H]1Oc2cc(C#C[C@@H](C)O)ccc2S(=O)(=O)N([C@H](C)CO)C[C@@H]1C	51
SMILES	Tgondii IFNg
Cc1c(C(=O)O)nnn1-c1ccccc1F	16
Cc1nn(-c2ccccc2)c2c1c(=O)n(C)c1ccccc21	-41
NCC1Cc2cc(-c3nccc4occc34)cc(Cl)c2O1 (stereo not given)	1
CCSCCn1c(=O)n(Cc2ccc(F)cc2)c2ncc(C(=O)O)cc21	-13
COc1ccc2c3c(n(C)c2c1)[C@@H](CO)N(C(=O)Nc1ccc(F)cc1)CC31CCN(S(=O)(=O)c2cccc(C)c2)CC1	-75*
CCOC(=O)c1nc(N2CCOCC2)c2ccccc2n1	93
CCOC(=O)c1ccc2c(c1)N(Cc1nc(-c3cc(C)ccc3C)oc1C)C(=O)c1ccccc1S2	-9
c1ccc(-c2ncc(CN3CCCn4cncc4C3)cn2)nc1	-61
C=CCNc1ccccc1C(=O)N1CCC(C(O)Cc2ccccc2)CC1 (stereo not given)	9
Cc1ccc(NC(=O)N2CCN(Cc3nc(-c4ccccc4C)oc3C)CC2)cc1Cl	3
COc1ccc(C(=O)N2CCc3c([nH]c4ccccc34)C2c2ccc(Cl)cc2)cc1OC (stereo not given)	12
Cc1ccc(-n2ncc(-c3nnc(SCC(=O)c4ccc(Cl)cc4)o3)c2N)cc1C	0
CCOC(=O)c1cc(C#N)c(Sc2nnc(SC)s2)nc1C(F)(F)F	-32
COc1ccc(OC)c(NS(=O)(=O)c2ccc3[nH]c(=O)ccc3c2)c1	38
CC(C)(C)c1ncc2c(n1)CN(C(=O)Cn1nc3ccccc3n1)C2	5
CCCCc1nnc(NC(=O)C2CC(=O)N(CCc3c[nH]c4ccc(OC)cc34)C2)s1 (stereo not given)	68
Cc1ccc(-c2cnc(NC(=O)c3ccc4c(c3)ncn4C)n2C)cc1C	1
Cc1ncoc1C(=O)N1CCC(Cc2cccc(-c3ccccc3)c2)(C(=O)NCC(C)C)C1 (stereo not given)	-24
O=C(NC1CCC(n2cnnc2)CC1)c1[nH]cnc1-c1ccccc1 (stereo not given)	113
Cc1cccc2c(C(=O)N3CCC(Oc4cccnc4)CC3)cc(-c3ccncc3)nc12	-60
Cc1oc(-c2ccc(C(=O)NCC3CCCO3)cc2)nc1CN1CCN(c2ccccc2)CC1 (stereo not given)	95
Cn1cc(C(CNC(=O)Nc2ccc(Br)cc2F)c2cccnc2)c2ccccc21 (stereo not given)	i
COc1cccc(S(=O)(=O)Nc2ccc3c(c2)CCC(=O)N3CC(C)C)c1	-52
CS(=O)(=O)N1CCCC2(COCCN(c3cnccn3)C2)C1 (stereo not given)	0
COCC1(C(=O)Nc2cccc(NC(=O)c3ccccc3OC)c2)CCC1	-2
SMILES	Tgondii IFNg
N#Cc1c(N2C(=O)C3C4c5ccccc5C(c5ccccc54)C3C2=O)sc2c1CCC2 (stereo not given)	-79*
CCN1c2cc(C)ccc2-n2cccc2C12CCN(C(=O)NC(C)C)CC2	-16
O=C(Nc1ccccc1)c1cccc2c1-c1ccccc1C2=O	0
CN1C(=O)c2cc(NC(=O)Cc3cccs3)ccc2OC[C@H]2O[C@H](CC(=O)NCc3ccc(-c4ccccc4)cc3)CC[C@@H]21	-85*
CN1C[C@H](C(=O)N[C@]2(C)O[C@@]3(O)[C@@H]4CCCN4C(=O)[C@H](Cc4ccccc4)N3C2=O)C[C@@H]2c3cccc4[nH]cc(c34)C[C@H]21	4
CCN1c2cc(C)ccc2-n2cccc2C12CCN(S(=O)(=O)c1ccc(Cl)s1)CC2	-61
CCN1c2cc(C)ccc2-n2cccc2C12CCN(C(=O)c1ccc(OC)cc1)CC2	-90*
COc1ccccc1-c1cccc(C(=O)N(C)Cc2snnc2C)c1	43
CCn1c(CN2CC[C@@H](c3sccc3C)[C@H](O)C2)nc2ccccc21	11
CC[C@@H]1N(S(=O)(=O)c2cn(C)cn2)CCC[C@@]12CCC(=O)N2C	-52
COc1ccc2[nH]c(C)c(C(=O)NCc3cc(Cl)c4c(c3)OCCCO4)c2c1	-85*
OCCOCc1nnn2c1CN(C1CCOCC1)CCC2	1
CNC(=O)[C@@H]1C[C@@H](N)CN1C(=O)c1ccc2c(c1)c1ccccc1n2C	-43
Cc1ccc(-c2nn3c(C)nnc3c3ccccc23)cc1S(=O)(=O)NCc1cccnc1	13
COCC1CN(Cc2ccoc2)Cc2c1cnn2CC1CC1 (stereo not given)	-8
Cc1cc(C)n(-c2ncc(C#N)c(N)n2)n1	22
CCC(C)N1Cc2[nH]nc(COCc3cccnc3)c2C1 (stereo not given)	i
Cc1onc(-c2ccccc2)c1C(=O)N1CCCN(CC2CC2)C(C(C)C)C1 (stereo not given)	14
c1ccc2c(c1)CNCC21CCN(CC2CC2)CC1	-30
CCCN1C(=O)CCc2cc(NS(=O)(=O)c3ccc(CC)cc3)ccc21	-82*
O=C(Cn1ncc2c(N3CCCCCC3)ncnc21)NCc1ccc(C(F)(F)F)cc1	-82*
Cc1cc(CN2CCN(c3c(Br)cnc4nc(-c5ccc(N6CCN(C)CC6)cc5)[nH]c34)CC2)no1	-74*
CC1CCN(S(=O)(=O)c2ccc3c(ccc(=O)n3CC(=O)NCCC3=CCCCC3)c2)CC1	-77*
CN(C)CCNC(=O)Cn1ncc2c(N3CCN(c4ccccc4)CC3)ncnc21	72
CC(C)n1cnc2c(NCC3CC3)nc(C3CCN(C(=O)c4ccccc4)CC3)cc21	-82*
COc1ccccc1Nc1nc(-c2nnc(-c3ccccc3)o2)nc2ccccc12	-92*

Screens: PubChem, Broad Institute
